Measurements from the supplement of paper PMC7411054.

Columns and labels:
Details in all cases: treatment time: 24 h
A549-ACTB-RAB5A [1] = experiment: lowest phenotypically active concentration; higher = less potent
Method in brief: (§1)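 The reporter lines, fifteen in total and built by gene editing in A549, HepG2 and WPMY1 cells, used BFP for segmentation alongside GFP and RFP/FusionRed markers. Each was treated at 0.3, 1, 3 or 9 µM for 24 h in four wells and then imaged live, with live-cell features normalised to solvent control wells. Deviation meant ≥3 of 4 wells beyond the 95th percentile of control Euclidean distances; reproducibility meant a median replicate Pearson correlation above the 95th percentile of non-replicates. Only conditions meeting both were scored as phenotypically active.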

A549-GM130-SQSTM1 [2] = experiment: as above
Method in brief: as §1

A549-TUBA1B-RELA [3] = experiment: as above
Method in brief: as §1

HepG2-ACTB-RAB5A [4] = experiment: as above
Method in brief: as §1

WPMY1-CANX-COX4 [5] = experiment: as above
Method in brief: as §1

A549-ACTB-RAB5A [6] = experiment: phenotypically active (imaging signature differs from DMSO and reproducible) at any of 0.3-9 uM (binary (1 = active, 0 = inactive)); higher = active
Method in brief: as §1

A549-CANX-COX4 = experiment: as above
Method in brief: as §1

A549-GM130-SQSTM1 [7] = experiment: as above
Method in brief: as §1

A549-TP53BP1-CLTA = experiment: as above
Method in brief: as §1

A549-TUBA1B-RELA [8] = experiment: as above
Method in brief: as §1

HepG2-ACTB-RAB5A [9] = experiment: as above
Method in brief: as §1

HepG2-CANX-COX4 = experiment: as above
Method in brief: as §1

HepG2-GM130-SQSTM1 = experiment: as above
Method in brief: as §1

HepG2-TP53BP1-CLTA = experiment: as above
Method in brief: as §1

HepG2-TUBA1B-RELA = experiment: as above
Method in brief: as §1

WPMY1-ACTB-RAB5A = experiment: as above
Method in brief: as §1

WPMY1-CANX-COX4 [10] = experiment: as above
Method in brief: as §1

WPMY1-GM130-SQSTM1 = experiment: as above
Method in brief: as §1

WPMY1-TP53BP1-CLTA = experiment: as above
Method in brief: as §1

WPMY1-TUBA1B-RELA = experiment: as above
Method in brief: as §1

CC(C)n1nc(-c2cc3cc(O)ccc3[nH]2)c2c(N)ncnc21
1 µM: lowest phenotypically active concentration (A549-ACTB-RAB5A [1]) | lowest phenotypically active concentration (A549-GM130-SQSTM1 [2]) | lowest phenotypically active concentration (A549-TUBA1B-RELA [3]) | lowest phenotypically active concentration (HepG2-ACTB-RAB5A [4]) | lowest phenotypically active concentration (WPMY1-CANX-COX4 [5])
active: phenotypically active (A549-ACTB-RAB5A [6]) 1 | phenotypically active (A549-CANX-COX4) 1 | phenotypically active (A549-GM130-SQSTM1 [7]) 1 | phenotypically active (A549-TP53BP1-CLTA) 1 | phenotypically active (A549-TUBA1B-RELA [8]) 1 | phenotypically active (HepG2-ACTB-RAB5A [9]) 1 | phenotypically active (HepG2-CANX-COX4) 1 | phenotypically active (HepG2-GM130-SQSTM1) 1 | phenotypically active (HepG2-TP53BP1-CLTA) 1 | phenotypically active (HepG2-TUBA1B-RELA) 1 | phenotypically active (WPMY1-ACTB-RAB5A) 1 | phenotypically active (WPMY1-CANX-COX4 [10]) 1 | phenotypically active (WPMY1-GM130-SQSTM1) 1 | phenotypically active (WPMY1-TP53BP1-CLTA) 1 | phenotypically active (WPMY1-TUBA1B-RELA) 1

CCOC(=O)Nc1cc(-c2ccc(C)c(NS(C)(=O)=O)c2)nn2c(C)nnc12 [Bromosporine]
1 µM: lowest phenotypically active concentration (A549-GM130-SQSTM1 [2]) | lowest phenotypically active concentration (A549-TUBA1B-RELA [3]) | lowest phenotypically active concentration (WPMY1-CANX-COX4 [5])
≤ 0.3 µM: lowest phenotypically active concentration (A549-ACTB-RAB5A [1]) | lowest phenotypically active concentration (HepG2-ACTB-RAB5A [4])
active: phenotypically active (A549-ACTB-RAB5A [6]) 1 | phenotypically active (A549-CANX-COX4) 1 | phenotypically active (A549-GM130-SQSTM1 [7]) 1 | phenotypically active (A549-TP53BP1-CLTA) 1 | phenotypically active (A549-TUBA1B-RELA [8]) 1 | phenotypically active (HepG2-ACTB-RAB5A [9]) 1 | phenotypically active (HepG2-CANX-COX4) 1 | phenotypically active (HepG2-GM130-SQSTM1) 1 | phenotypically active (HepG2-TP53BP1-CLTA) 1 | phenotypically active (HepG2-TUBA1B-RELA) 1 | phenotypically active (WPMY1-ACTB-RAB5A) 1 | phenotypically active (WPMY1-CANX-COX4 [10]) 1 | phenotypically active (WPMY1-GM130-SQSTM1) 1 | phenotypically active (WPMY1-TP53BP1-CLTA) 1 | phenotypically active (WPMY1-TUBA1B-RELA) 1

Cc1ccc(Nc2nccc(N(C)c3ccc4c(C)n(C)nc4c3)n2)cc1S(N)(=O)=O [pazopanib]
1 µM: lowest phenotypically active concentration (A549-ACTB-RAB5A [1])
inactive: phenotypically active (HepG2-ACTB-RAB5A [9]) 0 | phenotypically active (HepG2-TUBA1B-RELA) 0 | phenotypically active (WPMY1-GM130-SQSTM1) 0 | phenotypically active (WPMY1-TP53BP1-CLTA) 0
3 µM: lowest phenotypically active concentration (A549-GM130-SQSTM1 [2]) | lowest phenotypically active concentration (A549-TUBA1B-RELA [3]) | lowest phenotypically active concentration (WPMY1-CANX-COX4 [5])
active: phenotypically active (A549-ACTB-RAB5A [6]) 1 | phenotypically active (A549-CANX-COX4) 1 | phenotypically active (A549-GM130-SQSTM1 [7]) 1 | phenotypically active (A549-TP53BP1-CLTA) 1 | phenotypically active (A549-TUBA1B-RELA [8]) 1 | phenotypically active (HepG2-CANX-COX4) 1 | phenotypically active (HepG2-GM130-SQSTM1) 1 | phenotypically active (HepG2-TP53BP1-CLTA) 1 | phenotypically active (WPMY1-ACTB-RAB5A) 1 | phenotypically active (WPMY1-CANX-COX4 [10]) 1 | phenotypically active (WPMY1-TUBA1B-RELA) 1

CC(C)(C)Nc1nc(Nc2ccc(C(N)=O)cc2)cc(N)c1C#N
active: phenotypically active (A549-ACTB-RAB5A [6]) 1 | phenotypically active (A549-CANX-COX4) 1 | phenotypically active (A549-GM130-SQSTM1 [7]) 1 | phenotypically active (A549-TP53BP1-CLTA) 1 | phenotypically active (A549-TUBA1B-RELA [8]) 1 | phenotypically active (HepG2-ACTB-RAB5A [9]) 1 | phenotypically active (HepG2-CANX-COX4) 1 | phenotypically active (HepG2-GM130-SQSTM1) 1 | phenotypically active (HepG2-TP53BP1-CLTA) 1 | phenotypically active (HepG2-TUBA1B-RELA) 1 | phenotypically active (WPMY1-ACTB-RAB5A) 1 | phenotypically active (WPMY1-CANX-COX4 [10]) 1 | phenotypically active (WPMY1-GM130-SQSTM1) 1 | phenotypically active (WPMY1-TP53BP1-CLTA) 1 | phenotypically active (WPMY1-TUBA1B-RELA) 1
3 µM: lowest phenotypically active concentration (A549-ACTB-RAB5A [1]) | lowest phenotypically active concentration (A549-GM130-SQSTM1 [2]) | lowest phenotypically active concentration (A549-TUBA1B-RELA [3]) | lowest phenotypically active concentration (HepG2-ACTB-RAB5A [4])
9 µM: lowest phenotypically active concentration (WPMY1-CANX-COX4 [5])

COc1cc2nc(N3CCN(C(=O)C4COc5ccccc5O4)CC3)nc(N)c2cc1OC (centres undefined) [doxazosin]
inactive: phenotypically active (HepG2-CANX-COX4) 0 | phenotypically active (WPMY1-TUBA1B-RELA) 0
active: phenotypically active (A549-ACTB-RAB5A [6]) 1 | phenotypically active (A549-CANX-COX4) 1 | phenotypically active (A549-GM130-SQSTM1 [7]) 1 | phenotypically active (A549-TP53BP1-CLTA) 1 | phenotypically active (A549-TUBA1B-RELA [8]) 1 | phenotypically active (HepG2-ACTB-RAB5A [9]) 1 | phenotypically active (HepG2-GM130-SQSTM1) 1 | phenotypically active (HepG2-TP53BP1-CLTA) 1 | phenotypically active (HepG2-TUBA1B-RELA) 1 | phenotypically active (WPMY1-ACTB-RAB5A) 1 | phenotypically active (WPMY1-CANX-COX4 [10]) 1 | phenotypically active (WPMY1-GM130-SQSTM1) 1 | phenotypically active (WPMY1-TP53BP1-CLTA) 1
9 µM: lowest phenotypically active concentration (A549-ACTB-RAB5A [1]) | lowest phenotypically active concentration (A549-GM130-SQSTM1 [2]) | lowest phenotypically active concentration (HepG2-ACTB-RAB5A [4]) | lowest phenotypically active concentration (WPMY1-CANX-COX4 [5])
3 µM: lowest phenotypically active concentration (A549-TUBA1B-RELA [3])
